RE007 growth inh: less growth of the S. pombe RE007 Vpr strain | Potency, µM (highest dose often 92.2 µM), inactives show top-dose activity change, negative = less growth, usual class: inhibitors | S. pombe RE007 Vpr strain, BacTiter-Glo ATP luminescence, 24 h | hit rate 0.21% among 360,000; active = well fitted falling curve with a large enough effect; inconclusive = small, poorly fitted or top-dose-only effect; inactive = no such curve, though single readings can be large or run the other way; also: nearly all actives have a fitted effect of over 50% in size
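Fission yeast strain RE007, carrying one chromosomally integrated HIV-1 vpr copy, was seeded at OD 0.01 in PMG+AL medium with 23 nL pinned compound. After 24 h at 30 °C and 99% humidity, viability was read by BacTiter-Glo luminescence.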
AmpC detergent: blocks E. coli AmpC beta-lactamase in detergent assay. Potency, µM (titrated, usually from 114 µM), for inactives: at the top dose activity change, negative = inhibition, actives largely listed as inhibitors. AmpC hydrolysis of nitrocefin, absorbance 480 nm, 0.01% Triton. AID 485294. hit rate 0.041% among 370,000;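 also: 0% = no-compound wells and -100% = no-enzyme wells; nearly all actives have a fitted effect of over 25% in size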
Target sequence (P00811 whole entry, looked up): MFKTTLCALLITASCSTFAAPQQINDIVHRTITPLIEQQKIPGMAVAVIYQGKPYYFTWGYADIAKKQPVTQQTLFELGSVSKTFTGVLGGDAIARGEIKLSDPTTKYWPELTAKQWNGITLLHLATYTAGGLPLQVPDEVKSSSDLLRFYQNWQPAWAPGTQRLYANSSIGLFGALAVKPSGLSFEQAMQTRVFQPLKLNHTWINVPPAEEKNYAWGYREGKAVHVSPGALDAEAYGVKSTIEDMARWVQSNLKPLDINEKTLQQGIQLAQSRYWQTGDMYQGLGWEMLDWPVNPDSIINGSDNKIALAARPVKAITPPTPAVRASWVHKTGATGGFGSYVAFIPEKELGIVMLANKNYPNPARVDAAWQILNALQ
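20 mM phosphate pH 7.0 + 0.01% (detergent screen) or 0.0001% Triton X-100; 5.3 nM AmpC reagent; cpd preinc 15 min RT; nitrocefin (800 uM stock) to start; A480 q20 s × 4 min; Activity was normalised to no-enzyme and no-compound control wells.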
AmpC no deterg: blocks E. coli AmpC beta-lactamase in detergent-free assay; P00811; AmpC nitrocefin hydrolysis, absorbance 480 nm, 0.0001% Triton; Potency, µM (titrated, usually from 57.1 µM), without a hit: top-dose activity change, negative = inhibition, actives largely listed as inhibitors; hit rate 0.52% among 330,000; AID 485341;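 also: plate controls were no compound for no effect and no enzyme for full effect; nearly all actives have a fitted effect of over 20% in size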
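20 mM phosphate pH 7.0 + 0.01% (detergent screen) or 0.0001% Triton X-100; 5.3 nM AmpC reagent; cpd preinc 15 min RT; nitrocefin (800 uM stock) to start; A480 q20 s × 4 min; Activity was normalised to no-enzyme and no-compound control wells.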
AMA1-RON2 inh: inhibitors of Plasmodium falciparum AMA1-RON2 interaction | hit rate 0.2% among 360,000 | AlphaScreen AMA1-biotinylated RON2 peptide binding | Potency, µM (titrated, usually from 58.2 µM), inactives show at the highest dose activity change, negative = inhibition, usual class: inhibitors | AID 720542;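 also: 0% = vehicle wells and -100% = peptide control; nearly all actives have a fitted effect of over 45% in size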
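AMA1 (3D7) with his tag at 25 nM final met compounds first, then biotinylated RON2 peptide at 25 nM; detection used donor plus acceptor beads, 10 µg/mL apiece, read by AlphaScreen after 30 min at room temperature.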
The depositor's hits bear a star; [ ] = another dose, or the depositor's remark. A selection: hits, their analogues and other compounds. The true share with any hit is near 0.79%. Unless noted, calls follow the shape of the dose curve; as a rule, active = well fitted curve in the direction sought with a large enough effect; inconclusive = small, poorly fitted or top-dose-only effect, or another doubt; inactive = no such curve, though single readings can be large; an effect the other way counts as inactive or inconclusive. Unless noted, % is scaled to controls: 0 for no effect and ±100 for the full control effect; potency is read from the fitted curve at half-maximal effect.

What do the screens show for `CCOC(=O)c1oc2ccccc2c1NC(=O)CCl`?
RE007 growth inh: -11%; AmpC detergent: -1%; AmpC no deterg: -10%; AMA1-RON2 inh: 3%

What do the screens show for `Cc1ccc(S(=O)(=O)Nc2ccccc2-c2ccccc2NS(=O)(=O)c2ccc(C)cc2)cc1`?
RE007 growth inh: 5%; AmpC detergent: 5%; AmpC no deterg: -4%; AMA1-RON2 inh: -9%

How did CC1CCC(NC(=O)C2(C)CCC(=O)N2Cc2cccnc2)CC1 (configuration not stated) do in these assays?
RE007 growth inh: 4%; AmpC detergent: inconclusive; AmpC no deterg: 45µM*; AMA1-RON2 inh: -6%

How did Cc1cccc(Cn2c(=O)n(CC3CCC(C(=O)N4CCOCC4)CC3)c(=O)c3sccc32)c1 (configuration not stated) do in these assays?
AmpC detergent: 22%

Results for Cc1ccccc1CCNC(=O)c1ccc(NC(=O)N2CC(C)Sc3ccccc32)cc1 (configuration not stated) ?
AmpC detergent: -1%

What do the screens show for `CCOC(=O)CSc1nc2cc3c(cc2c(=O)n1CCCCCC(=O)NCc1ccc(OC)cc1)OCO3`?
AmpC detergent: 2%

Results for Cc1ccc(-c2nnc(-c3cccs3)o2)cc1 ?
RE007 growth inh: 20µM*; AmpC detergent: -6%; AmpC no deterg: -9%; AMA1-RON2 inh: 17%

How did COc1cc(C2CC(=O)Oc3c(C(CCN4CCOCC4)c4ccc(N(C)C)cc4)c(OC)cc(OC)c32)cc(OC)c1OC (configuration not stated) do in these assays?
RE007 growth inh: -7%; AmpC detergent: 0%; AmpC no deterg: 223%; AMA1-RON2 inh: inconclusive

What do the screens show for `CCCCCCC(=O)N(O)C1CC(=O)N(Cc2ccccc2)C1=O` (configuration not stated)?
RE007 growth inh: -9%; AmpC detergent: inconclusive; AmpC no deterg: -44%; AMA1-RON2 inh: 1%

What do the screens show for `CCc1ccc(C2CC(c3ccc(F)cc3)Nc3nc(N)nn32)cc1` (configuration not stated)?
RE007 growth inh: -10%; AmpC detergent: 10%; AmpC no deterg: 4.5µM*; AMA1-RON2 inh: 0%

What do the screens show for `Cc1c(Cl)sn(-c2ccc(Cl)cc2)c1=O`?
RE007 growth inh: 1µM*; AmpC detergent: inconclusive; AmpC no deterg: -38%; AMA1-RON2 inh: 3%

What do the screens show for `Cc1ccc(C2CC(c3ccc(Cl)cc3)n3nc(N)nc3N2)cc1` (configuration not stated)?
RE007 growth inh: 7%; AmpC detergent: inconclusive; AmpC no deterg: -22%; AMA1-RON2 inh: 6%

How did COC(=O)c1ccccc1NC(=O)Cn1c(=O)n(CCCCC(=O)NCc2ccc3c(c2)OCO3)c(=O)c2ccccc21 do in these assays?
AmpC detergent: 1%

What do the screens show for `COc1cc(C2CC(=O)Oc3c(C(CCN4CCN(c5ccccc5)CC4)c4ccc(N(C)C)cc4)c(OC)cc(OC)c32)cc(OC)c1OC` (configuration not stated)?
RE007 growth inh: -8%; AmpC detergent: 0%; AmpC no deterg: 208%; AMA1-RON2 inh: 14µM*

Results for COc1ccccc1C(CCNCc1ccc(N(C)C)cc1)c1ccc(OC(C)C)cc1 (configuration not stated) ?
RE007 growth inh: -9%; AmpC detergent: -4%; AmpC no deterg: 50%; AMA1-RON2 inh: 8.9µM*

How did COc1ccc(CN(Cc2ccco2)C(=O)COc2ccc(Cl)cc2C)cc1 do in these assays?
AmpC detergent: 21%

Results for COc1cccc(N=CC2=C(O)CCCC2=O)c1 ?
RE007 growth inh: 40µM*; AmpC detergent: 5%; AmpC no deterg: -4%; AMA1-RON2 inh: 12%

Results for CCn1c2ccccc2c2cc(NC(=O)COc3ccccc3)ccc21 ?
RE007 growth inh: -2%; AmpC detergent: -7%; AmpC no deterg: 25µM*; AMA1-RON2 inh: -4%

What do the screens show for `COc1cc(-c2nc(Cn3nnc(C(=O)Nc4ccccc4)c3C)c(C)o2)cc(OC)c1OC`?
AmpC detergent: -3%

Results for COc1cc(O)c(C(CCN2CCN(c3ccccc3)CC2)c2ccc3c(c2)OCO3)c(OC)c1 (configuration not stated) ?
RE007 growth inh: -11%; AmpC detergent: 2%; AmpC no deterg: -7%; AMA1-RON2 inh: 16µM*

How did COc1cccc(N=CC2=C(O)CC(C)(C)CC2=O)c1 do in these assays?
RE007 growth inh: inconclusive; AmpC detergent: -11%; AmpC no deterg: 3%; AMA1-RON2 inh: -4%[11.6 µM]

What do the screens show for `CCOC(=O)C1[C@H]2C(=O)N(C(C)c3ccc(OC)cc3)C[C@]23C=C[C@H]1O3` (some centres not stated)?
RE007 growth inh: 2%; AmpC detergent: inconclusive; AmpC no deterg: -2%; AMA1-RON2 inh: -4%

How did O=C(NNc1ccc(Cl)cc1)c1c(F)cccc1Cl do in these assays?
RE007 growth inh: 58%; AmpC detergent: 5%; AmpC no deterg: -18%; AMA1-RON2 inh: -21%

What do the screens show for `COC(=O)C(Cc1ccccc1)NC(=O)C(CC(C)C)NC(=O)OC(C)(C)C` (configuration not stated)?
RE007 growth inh: 1%; AmpC detergent: inconclusive; AmpC no deterg: 2%; AMA1-RON2 inh: -6%

How did CCCCCOc1ccc(N2C(=O)CC(N(O)c3ccccc3)C2=O)cc1 (configuration not stated) do in these assays?
RE007 growth inh: 6%; AmpC detergent: inconclusive; AmpC no deterg: 20µM*; AMA1-RON2 inh: 12%

Results for Cc1nn(-c2ccccc2)c(N)c1N=Nc1ccc2ccccc2c1 ?
RE007 growth inh: -1%; AmpC detergent: -6%; AmpC no deterg: 23%; AMA1-RON2 inh: 22µM*

What do the screens show for `CC(=O)OCC1=C(C(=O)O)N2C(=O)[C@@H](NC(=O)Cc3cccs3)[C@H]2SC1`?
RE007 growth inh: 13%; AmpC detergent: 7.1µM*; AmpC no deterg: 8.9µM*; AMA1-RON2 inh: 0%

Results for CSc1nc(O)c(C(c2ccc(F)cc2)c2c(O)nc(SC)[nH]c2=O)c(=O)[nH]1 ?
RE007 growth inh: 10%; AMA1-RON2 inh: -9%

How did CCN1CCOC(CC(=O)Nc2cccc([N+](=O)[O-])c2)C1=O (configuration not stated) do in these assays?
RE007 growth inh: inconclusive; AmpC detergent: 0%; AmpC no deterg: -43%; AMA1-RON2 inh: -2%

What do the screens show for `CCC(=O)OCOc1ccc(/C=C2/CCC(CN(C)C)C2=O)cc1` (configuration not stated)?
RE007 growth inh: 8.9µM*; AMA1-RON2 inh: -8%

Results for CCOCCCNC(=O)Cn1cc2c(n1)CCCCC2 ?
RE007 growth inh: 5%; AmpC detergent: inconclusive; AmpC no deterg: 45µM*; AMA1-RON2 inh: 20%

What do the screens show for `O=[N+]([O-])c1ccc(Cl)c(/C=N/N2CCN(Cc3ccccc3Cl)CC2)c1`?
RE007 growth inh: 3%; AmpC detergent: -17%; AmpC no deterg: -27%; AMA1-RON2 inh: inconclusive

What do the screens show for `N#CCC(=O)Nc1ccc(C(=O)OC(C(=O)Nc2cc(C(F)(F)F)ccc2Cl)c2ccccc2)cc1` (configuration not stated)?
RE007 growth inh: 3%; AmpC detergent: 0%; AmpC no deterg: 7.1µM*; AMA1-RON2 inh: -7%

Results for CNC[C@H](O)c1ccc(O)c(O)c1 ?
RE007 growth inh: 1%[18.4 µM]; AmpC detergent: -1%; AmpC no deterg: -26%; AMA1-RON2 inh: inconclusive

Results for NS(=O)(=O)c1ccc(N/N=C/c2ccc(O)c(O)c2O)c([N+](=O)[O-])c1 ?
RE007 growth inh: -18%; AmpC detergent: -13%; AmpC no deterg: 7.1µM*; AMA1-RON2 inh: inconclusive
